Measured values as given in PubChem BioAssay AID720555 (National Center for Advancing Translational Sciences (NCATS), 2013).
Records with an inconclusive call do not appear. Activity calls are given as the source filed them. Calls come from the whole dose curve; as a rule, active = well fitted inhibition curve with a large enough effect; inconclusive = small, poorly fitted or top-dose-only effect; inactive = no such curve, though single readings can be large or run the other way.

What follows are molecules tested against RecQ-like DNA helicase BLM (Homo sapiens) (UniProt P54132) (assay: qHTS for Inhibitors of Bloom's syndrome helicase (BLM): Helicase DNA unwinding fluorescent orthogonal confirmatory assay for SAR). Settings: fluorescence, orthogonal confirmation.
Text: Human RecQ DNA helicases participate in maintenance of genome stability and DNA repair. While other types of helicases have been explored as targets for drug development, members of the RecQ family have remained less well characterized. Mutations of the Bloom helicase gene have been associated with the rare human genetic disease called Bloom syndrome. […] Moreover, identified inhibitors can be used in cells and animal models to examine the consequences of inhibition on the survival of cancer cells where it has been shown that BLM plays an important role.
A fluorescence-based, biochemical assay in 1536 well format was developed to evaluate inhibition of BLM DNA unwinding activity. This assay was used to screen the MLPCN library. The resulting compounds were subjected to orthogonal and secondary biochemical assays to triage the initial hits, to classify compounds based on mode of action and to derive structure activity relationships (SARs) of candidate effectors. The data herein is the result of the Helicase DNA unwinding fluorescent orthogonal confirmatory assay. This fluorescent-based assay employs a purified BLM enzyme and utilizes gel electrophoresis to monitor the helicase-mediated unwinding of a fluorescently-labeled DNA substrate. For this assay decrease in the single-stranded DNA product band on the gel = inhibition of the BLM helicase activity. Inhibition is the desired outcome for this assay.
NIH Chemical Genomics Center [NCGC]
NIH Molecular Libraries Probe Centers Network [MLPCN]
Assay Submitter (PI): Opher Gileadi, Structural Genomics Consortium, University of Oxford, UK
Unwinding assay for the BLM helicase was carried out in a reaction buffer containing 50 mM Tris-HCl pH 7.5, 50mM NaCl, 2mM MgCl2, 2mM ATP, 1mM DTT, and 0.1 mg/ml BSA. Optimal substrate and enzyme concentrations as well as reaction times were determined experimentally. All reactions were performed at room temperature and terminated by the addition of loading buffer containing 20mM EDTA and 2.5% bromophenol blue. […] Substrate and product bands were quantified using ImageJ. […]

RecQ-like DNA helicase BLM (Homo sapiens), sequence (P54132 whole entry, looked up): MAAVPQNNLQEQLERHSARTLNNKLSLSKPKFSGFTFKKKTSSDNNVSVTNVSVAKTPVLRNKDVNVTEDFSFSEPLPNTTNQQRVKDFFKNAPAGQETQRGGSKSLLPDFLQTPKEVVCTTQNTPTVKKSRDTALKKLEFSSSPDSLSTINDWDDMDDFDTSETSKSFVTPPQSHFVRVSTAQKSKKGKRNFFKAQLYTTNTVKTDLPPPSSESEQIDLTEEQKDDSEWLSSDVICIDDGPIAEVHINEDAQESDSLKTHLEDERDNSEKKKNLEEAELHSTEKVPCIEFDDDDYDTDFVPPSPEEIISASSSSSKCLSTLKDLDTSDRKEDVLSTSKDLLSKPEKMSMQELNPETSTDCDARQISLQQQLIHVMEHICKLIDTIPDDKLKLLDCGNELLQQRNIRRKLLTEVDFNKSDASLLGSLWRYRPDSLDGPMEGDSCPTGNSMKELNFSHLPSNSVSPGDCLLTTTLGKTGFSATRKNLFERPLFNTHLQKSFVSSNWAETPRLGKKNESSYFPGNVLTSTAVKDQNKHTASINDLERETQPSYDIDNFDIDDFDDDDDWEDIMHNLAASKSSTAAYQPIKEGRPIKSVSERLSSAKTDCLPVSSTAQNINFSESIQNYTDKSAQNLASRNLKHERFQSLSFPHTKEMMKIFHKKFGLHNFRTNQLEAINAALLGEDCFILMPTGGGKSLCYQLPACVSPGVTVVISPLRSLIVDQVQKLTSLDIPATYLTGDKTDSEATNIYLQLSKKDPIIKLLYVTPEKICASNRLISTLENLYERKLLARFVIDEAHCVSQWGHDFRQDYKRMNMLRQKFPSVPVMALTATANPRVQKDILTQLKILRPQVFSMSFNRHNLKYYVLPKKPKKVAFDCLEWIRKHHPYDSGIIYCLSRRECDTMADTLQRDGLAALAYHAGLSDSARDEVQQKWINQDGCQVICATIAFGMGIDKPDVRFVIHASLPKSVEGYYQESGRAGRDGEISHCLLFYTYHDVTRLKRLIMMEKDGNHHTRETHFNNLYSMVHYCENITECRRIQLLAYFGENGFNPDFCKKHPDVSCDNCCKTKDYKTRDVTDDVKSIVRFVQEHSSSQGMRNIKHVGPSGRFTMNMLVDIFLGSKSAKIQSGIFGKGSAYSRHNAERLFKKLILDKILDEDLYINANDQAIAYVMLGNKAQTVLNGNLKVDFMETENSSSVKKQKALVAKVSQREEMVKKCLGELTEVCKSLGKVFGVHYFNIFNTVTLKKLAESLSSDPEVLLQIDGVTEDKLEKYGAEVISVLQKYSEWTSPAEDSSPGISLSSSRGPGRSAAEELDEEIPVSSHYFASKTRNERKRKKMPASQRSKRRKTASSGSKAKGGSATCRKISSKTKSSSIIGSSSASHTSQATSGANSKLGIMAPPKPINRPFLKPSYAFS

| Structure (SMILES) | Potency |
| --- | --- |
| N#Cc1ccc(NC(=O)Nc2nnc(-c3ccncc3)s2)cc1Br | 1.12 µM (active) |
| N#Cc1ccc(NC(=O)Nc2nnc(-c3ccncc3)s2)cc1C(F)(F)F | 5.62 µM (active) |
| N#Cc1ccc(NC(=O)Nc2nnc(-c3ccncc3)s2)cc1Cl | 1.58 µM (active) |
